H9c2 protect: cardioprotection against H2O2-induced cell death, primary screen, uHTS, H9c2 cells, ATPLite luminescence | H9c2 cardiomyocytes, H2O2 injury protection, 2 h | protection from H2O2 cell death, % at 20 µM | 360,000 tested, 0.63% active | AID 588492, 2011;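 active means compounds giving at least 50% protection of heart cells from peroxide-induced death in the single-dose screen, raw or plate-pattern-corrected value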
Efflux pump mplx: inhibitors of Candida efflux pumps in yeast, primary screen, S. cerevisiae, Nile Red, multiplex; S. cerevisiae Candida pump triplex; inhibition, % at 10 µM; 330,000 tested, 0.44% active; AID 485275, 2010;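 active means plate passing quality check with inhibition over a set limit, or well fluorescence over plate mean plus 4 SD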;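 further: Nile Red retained in pooled yeast measured as flow cytometry median fluorescence; higher means more Nile Red kept so more efflux inhibition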
Calb FLC: C. albicans growth inhibition with fluconazole, primary screen, CaCi-2 strain, Alamar Blue fluorescence; C. albicans CaCi-2 (fluconazole-resistant clinical isolate) + fluconazole, 48 h; growth inhibition, % (concentration not given with the values); 300,000 tested, 0.57% active;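 active means growth inhibition above about 58% in most replicates, limit read from the data, passing the limit was not always enough; inconclusive means exactly half the replicates above a set limit; inactive means most replicates below a set limit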;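 further: all wells also contain fluconazole at 8 µg/ml as a sub-toxic cotreatment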
PHOSPHO1 inh: PubChem AID 1565; recombinant PHOSPHO1, absorbance phosphatase assay; 290,000 tested, 1.1% active; inhibition, % at 13.3 µM; in the data active means inhibition above about 60%
Target sequence (Q8TCT1 whole entry, looked up): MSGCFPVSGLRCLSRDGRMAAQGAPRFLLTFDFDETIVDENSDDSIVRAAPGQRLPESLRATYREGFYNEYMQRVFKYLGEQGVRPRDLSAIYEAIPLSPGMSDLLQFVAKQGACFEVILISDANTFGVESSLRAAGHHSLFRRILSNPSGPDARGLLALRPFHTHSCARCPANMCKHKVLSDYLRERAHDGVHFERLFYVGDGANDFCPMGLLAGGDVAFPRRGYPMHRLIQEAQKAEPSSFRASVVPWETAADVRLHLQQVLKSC
KCC2 mod: KCC2 cotransporter modulators, thallium flux, primary screen, cell-based, HEK293 KCC2, FluoZin-2 fluorescence, MLSMR; KCC2 cells, thallium flux FluoZin-2 fluorescence; B-score of Tl+ flux slope (higher = more flux/activation; lower = inhibition) at 10 µM; 190,000 tested, 2.2% active;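 active means thallium flux slope and its plate-corrected score both differing from the plate sample mean at a set confidence after two filtering rounds, in either direction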;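 further: slope of fluorescence scaled to starting intensity during 10 to 20 s after thallium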
KCC2 secondary: KCC2 modulators in sodium-free buffer, confirmation, cell-based, HEK293 KCC2, thallium flux, secondary assay. FluoZin2 fluorescence; hits give high values. AID 1713, 2009. shares compounds with KCC2 mod. normalised thallium flux (F/F0 slope) at 10 µM. 3,700 tested, 15% active;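 active means thallium flux slope above the same plate's solvent-only control mean plus 3 SD; inconclusive means the two replicate wells disagree; inactive means no significant difference from solvent-only control wells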
KCC2 bumet counter: thallium flux persisting under bumetanide in KCC2 cells, confirmation, counter-screen for KCC2 modulator project, cell-based, HEK293 KCC2, FluoZin2, secondary assay 3; shares compounds with KCC2 mod; HEK293-KCC2 + bumetanide/ouabain; hits give high values; normalized thallium flux at 10 µM; 3,700 tested, 49% active; AID 1714, 2009;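 active means thallium entry rate above the same plate's blocked-transporter control wells by more than 3 SD; inconclusive means the two repeat wells disagree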;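 further: raw slope of fluorescence over initial fluorescence between 10 and 20 s after thallium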
KCC2 secondary2: KCC2 modulators without ouabain present, confirmation, cell-based, HEK293 KCC2, thallium flux, FluoZin2, secondary assay 2. shares compounds with KCC2 mod. thallium flux FluoZin2 fluorescence; actives lie on both sides; F/F0 rise rate, 10–20 s post-thallium. normalized thallium flux at 10 µM. 3,700 tested, 23% active. AID 1715, 2009;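 active means thallium flux slope more than 3 SD above or below the plate's solvent-only control mean, mostly below; inconclusive means the two repeat wells disagreed; inactive means no significant shift from solvent-only controls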
HEK counter1: thallium flux modulation in parental HEK cells, confirmation, counter-screen for KCC2 modulator project, cell-based, counterscreen 1; shares compounds with KCC2 mod; 3,700 tested, 46% active; thallium flux rate (normalised fluorescence) at 10 µM; HEK293 parental cells, thallium flux FluoZin2, ouabain; baseline-ratio fluorescence slope, 10–20 s after thallium;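 active means thallium flux rate significantly above the same plate's solvent-only control wells, beyond their mean plus 3 SD; inconclusive means the two replicate wells gave conflicting results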
KCC2 retest ouab: KCC2 inhibitors and activators, ouabain retest, confirmation, HEK-KCC2 cells. HEK293-KCC2, thallium flux FluoZin2 fluorescence; bidirectional: low = inhibitor, high = activator. raw Tl+ flux slope (below DMSO = inhibition, above = activation) at 10 µM. AID 1717, 2009. shares compounds with KCC2 mod. 3,700 tested, 48% active;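 active means thallium flux slope beyond 3 SD from same-plate DMSO control mean in most replicates, usually higher, sometimes lower; inconclusive means repeat tests gave conflicting results; inactive means no significant difference from controls in most replicates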;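 further: slope of initial-normalized fluorescence between seconds 10 and 20 after thallium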
HEK293 Tl flux2: native HEK Tl+ uptake effects, second counter-screen – HEK cells, counterscreen 2, counter-screen for KCC2 modulator project, confirmation; shares compounds with KCC2 mod; HEK293 parental, thallium flux FluoZin-2 fluorescence slope; thallium flux slope at 10 µM; 3,700 tested, 33% active;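 active means thallium flux slope above the same plate's solvent-control mean plus 3 SD in both duplicate wells; inconclusive means duplicate wells that disagreed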;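 further: run without ouabain in cells lacking the KCC2 cotransporter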
A number is an active result; - = inactive; ? = inconclusive; . = no result shown. Sampled rows, rich in hits. Any-hit rate of the full collection: about 3.3%.

SMILES	H9c2 protect	Efflux pump mplx	Calb FLC	PHOSPHO1 inh	KCC2 mod	KCC2 secondary	KCC2 bumet counter	KCC2 secondary2	HEK counter1	KCC2 retest ouab	HEK293 Tl flux2
COCCNc1oc(-c2ccccc2Cl)nc1C#N	-	-	-	-	-3.8	-	-	-	-	-	-
N#Cc1ccccc1NC(=O)CSc1nccn1CCc1ccccc1	-	-	-	-	-4	-	-	0.025	-	0.014	-
CCCCCCCN1N=C(C)C(C(=O)c2ccccc2)C1=O (centres undefined)	-	-	-	-	3.1	-	0.024	?	0.014	0.03	0.017
CCOC(=O)[C@H]1[C@H]2COc3cc(OC)ccc3[C@@H]2N2C(=O)N(c3cccc(Cl)c3)C(=O)[C@@]12C	-	-	-	-	.	.	.	.	.	.	.
CCOC(=O)c1cnc(-n2nc(C)cc2C)nc1NNc1ncc(-c2ccccc2)cn1	.	-	-	-	8.5	-	0.024	-	0.017	0.027	0.021
Cc1sc2nc(SCc3nnc(-c4cccs4)o3)n(C3CCCC3)c(=O)c2c1C	-	-	-	-	10	0.017	0.046	-	0.019	-	0.014
CCOc1ccc(S(=O)(=O)N2CCN=C2c2ccccc2)cc1	-	-	-	-	.	.	.	.	.	.	.
CN(C)C(=S)Nc1nc2ccccc2s1	-	.	-	-	69	0.017	0.089	-	0.032	0.059	0.017
CC(C)Cn1c(-c2csc(C(C)C)c2)n[nH]c1=S	-	-	-	-	21	0.015	0.08	-	0.032	0.056	0.012
CCOc1ccc(CN(C(=O)c2oc3ccccc3c2C)C2CCS(=O)(=O)C2)cc1 (centres undefined)	-	-	101	-	-	-	-	-	-	-	-
CC(=O)NC(c1ccc(Cl)cc1)c1ccc2cccnc2c1O (centres undefined)	-	.	.	.	.	.	.	.	.	.	.
Cc1cccnc1Nc1nc(-c2ccc(O)cc2)cs1	-	-	-	-	.	-	-	-	-	-	?
O=C(CSc1nc(-c2ccccc2)nc2ccccc12)Nc1cccc(C(=O)O)c1	-	-	-	-	7.4	-	0.014	-	0.015	0.025	0.017
COc1ccc(NCc2nnc(SCC(=O)Nc3cc(C)cc(C)c3)o2)cc1	-	-	-	-	-	.	.	.	.	.	.
Cc1ccc(C)c(NC(=O)C(Sc2nncn2C)c2ccccc2)c1 (centres undefined)	-	-	-	-	.	.	.	.	.	.	.
Cc1ccc(Cn2c(SCCN3CCOCC3)nc3c2c(=O)n(C)c(=O)n3C)cc1	-	-	-	-	-	.	.	.	.	.	.
COc1ccc(C(=O)Oc2c(CN3CCOCC3)cc(Cl)c3cccnc23)cc1OC	.	-	-	.	-	.	.	.	.	.	.
Cc1ccnc(NC(c2ccccc2)c2ccc3cccnc3c2O)c1 (centres undefined)	-	.	.	.	.	.	.	.	.	.	.
O=C(C1CCCN(S(=O)(=O)c2cccc3nsnc23)C1)N1CCc2ccccc2C1 (centres undefined)	-	-	-	-	-3.2	-	-	-	-	-	-
CC1(C)Cc2cccc(OCC(=O)Nc3ccccc3N3CCOCC3)c2O1	-	-	-	-	.	.	.	.	.	.	.
CC(=O)Nc1sc(-c2ccc(Cl)cc2)nc1-c1ccccc1	-	-	-	-	7.3	0.019	0.055	-	0.0092	-	-
COc1ccc(OCC(=O)NC(=S)Nc2ccccc2F)cc1	-	-	-	-	52	0.04	0.088	0.049	0.028	0.051	0.033
COc1cc(CN2CCN(CC3CC3)CC2CCO)cc(OC)c1 (centres undefined)	-	-	-	-	.	.	.	.	.	.	.
Cc1ccc2nc(NC(=O)c3ccco3)sc2c1	-	-	-	-	-	.	.	.	.	.	.
CCN1C(=O)[C@@H]2[C@H](C1=O)[C@@H]1C(=O)Nc3ccccc3C(=O)N1[C@@H]2c1ccc(OC)cc1	-	-	-	.	.	.	.	.	.	.	.
SMILES	H9c2 protect	Efflux pump mplx	Calb FLC	PHOSPHO1 inh	KCC2 mod	KCC2 secondary	KCC2 bumet counter	KCC2 secondary2	HEK counter1	KCC2 retest ouab	HEK293 Tl flux2
C/C(=N\NC(=S)NC(C)C)c1ccccc1	-	-	-	-	5.8	?	0.02	-	0.0095	0.046	?
O=C(CSc1nc2ccccc2c(=O)n1-c1ccccc1)NCc1ccc2c(c1)OCO2	-	-	-	-	.	.	.	.	.	.	.
CCn1c(=O)c2cc(C(=O)N(C)c3cc(C)ccc3OC)sc2c2ccccc21	-	-	-	-	-3	-	?	-	0.0056	-	?
CCn1c(SCC(=O)Nc2nccs2)nnc1-c1ccc(C)cc1	-	-	-	-	-	.	.	.	.	.	.
CCCCn1c(SCC(=O)NC2CC(C)(C)NC(C)(C)C2)nc2cc(S(N)(=O)=O)ccc21	-	-	-	-	-	.	.	.	.	.	.
Cc1ccc(NC(=O)CN(c2ccccc2)S(=O)(=O)N(C)C)cc1C	-	-	-	-	-	.	.	.	.	.	.
Cc1ccc(S(=O)(=O)NCc2ccccc2)cc1C(=O)NCc1ccncc1	-	.	.	.	.	.	.	.	.	.	.
CCCOc1ccc(-c2c(C(=O)N/N=C/c3cccnc3)nnn2-c2nonc2N)cc1	-	-	-	-	.	.	.	.	.	.	.
CCOC(=O)c1cc(C)n(Cc2cccc(OC)c2OC)c1C	-	-	-	-	.	-	-	-	-	-	-
CCCSc1ccc([C@H]2N[C@@](CC(C)C)(C(=O)OC)[C@H]3C(=O)N(CC)C(=O)[C@@H]23)cc1	-	-	.	.	.	.	.	.	.	.	.
COc1cc(/C=N/NC(=O)C23CC4CC(CC(C4)C2)C3)cc(Br)c1O	-	-	-	-	-	.	.	.	.	.	.
